# According to PubChem BioAssay (NCATS):
# Starred links: 1 amine or outer side, 2 acyl side, 3 side chain; linkers in the order of their positions; H or OH if unused. Positions of bridges follow the written chain, without caps; N, C: chain ends. Non-standard residues stand in square brackets, D forms with d. Residues, ends and D or L forms follow the SMILES beside them. Chains are numbered I, II in the order given. *: point of attachment. Actinocin(9to1) = Cc1c2oc3c(C)ccc(C(=O)[*:1])c3nc-2c(C(=O)[*:2])c(N)c1=O; NMeV = CN[CH](C(=O)O)C(C)C; Nva = CCC[C@H](N)C(=O)O; Cbz = O=C(OCc1ccccc1)*; Sar = CNCC(=O)O
# Assay: qHTS profiling of the MIPE4 collection as inhibitors of Plasmodium falciparum (DD2) proliferation (AID 743345)
# Details: P. falciparum Dd2 in erythrocytes, SYBR Green DNA, 72 h; at 28.5 µM (top of the series) unless noted
# From the text: Plasmodium falciparum is a virulent malarial parasite that kills 1-2 million people worldwide each year. Transmitted by mosquitoes, the sporozoite form of the parasite enters the blood stream to infect hepatocytes, where they become merozoites that infect red blood cells (erythrocytes). Within erythrocytes, merozoites begin a […] cycle of growth and division, after which the parasite is released to infect new red blood cells. Gametocytes, which form within erythrocytes as well, circulate in the bloodstream and are ingested by the mosquito, thereby completing the life cycle. To profile malarial isolates for differential chemical responses and to identify inhibitors of malarial growth, an assay that measures P. falciparum growth and replication within erythrocytes was employed. This assay uses a DNA binding fluorescent dye (SYBR Green) to detect parasite DNA following cell lysis. Because mature erythrocytes lack DNA, only Plasmodium-derived DNA is detected.
# The SYBR Green viability assay was adapted from a method described previously (Plouffe et al., 2008). For screening 3 ul culture medium was dispensed into 1536 well black clear bottom plates (Aurora Biotechnologies) using a Multidrop Combi (Thermo Fisher Scientific Inc.), 23 nL compounds in DMSO were added by a pin tool (Kalypsys), and 5 ul of erythrocytes infected with P. falciparum (0.3% parasitemia, 2.5% hematocrit final concentration) were added. The plates were incubated at 37 C in a humidified incubator in 5% CO2 for 72 h, and 2 ul lysis buffer (20 mM Tris HCl, 10 mM EDTA, 0.16% saponin, 1.6% triton X, 10X SYBR Green I supplied as 10,000X […] by Invitrogen) was added to each well. The plates were mixed for 25 sec with gentle shaking and incubated overnight at room temperature in the dark. The following morning, fluorescence intensity at 485(14) nm excitation and 535(25) nm emission wavelengths was measured on an EnVision (Perkin Elmer) plate reader. Plate reads were normalized relative to the control inhibitor (0.29 uM artemisinin) and vehicle (DMSO) wells present on each plate and then corrected by an algorithm using vehicle-only control plates at the beginning and end of the compound plate stack.
row,Compound,"parasite growth remaining, % of DMSO control (lower = more inhibition)"
1,CCC[C@@H](C=O)NC(=O)[C@H](CC(C)C)NC(=O)[C@H](CC(C)C)NC(=O)OCc1ccccc1 (Cbz-Leu-Leu-[Nva]-aldehyde),6.49%
2,CCc1nc(-c2cccc(C)c2)c(-c2ccnc(NC(=O)c3ccccc3)c2)s1,47.6%
3,Cc1cnc(Nc2ccc(N3CCN(C)CC3)cc2)nc1Nc1cccc(S(=O)(=O)NC(C)(C)C)c1,8.81%
4,COc1cc(C[C@@H](CO)[C@H](CO)Cc2ccc(O)c(OC)c2)ccc1O,100%
5,C[C@H](NC(=O)Cc1cc(F)cc(F)c1)C(=O)N[C@H](C(=O)OC(C)(C)C)c1ccccc1,95.2%
6,CCCCCN=C(N)NN=Cc1c[nH]c2ccc(OC)cc12,7.01%
7,N#CC(=Cc1ccc(O)c(O)c1)C(=O)NCc1ccccc1,87.2%
8,CC(C)C[C@@H](C=O)NC(=O)[C@H](CC(C)C)NC(=O)[C@H](CC(C)C)NC(=O)OCc1ccccc1 (Cbz-Leu-Leu-Leu-aldehyde),6.51%
9,Cc1ncc(-c2ccnc(Nc3ccc(S(C)(=O)=O)cc3)n2)n1C(C)C,19.3%
10,OCC(O)C(O)C(O)CO (stereo not given),105%
11,CCc1cnn2c(NCc3ccc[n+]([O-])c3)cc(N3CCCC[C@@H]3CCO)nc12,14%
12,O=C(c1ccc(F)cc1)N1CCC[C@H](c2nc(-c3ccc(F)cc3)no2)C1,94.6%
13,OC[C@@H](O)[C@@H](O)[C@H](O)[C@@H](O)CO,91.5%
14,Nc1ncn([C@@H]2O[C@H](CO)[C@@H](O)[C@@H]2O)c(=O)n1,95.9%
15,c1ccc2c(Oc3nc(Nc4ccc(N5CCOCC5)cc4)c4ncn(C5CCCCC5)c4n3)cccc2c1,8.01%
16,CC(C)c1cc(C(C)C)c(CC(=O)NS(=O)(=O)Oc2c(C(C)C)cccc2C(C)C)c(C(C)C)c1,89.6%
17,CCOC(=O)C=C[C@H](C[C@@H]1CCNC1=O)NC(=O)[C@@H](CC(=O)[C@@H](NC(=O)c1cc(C)on1)C(C)C)Cc1ccc(F)cc1,98.4%
18,CC(O)(C#Cc1ccc2c(c1)N(c1nc(N)ncc1Cl)CC2)c1nccs1 (stereo not given),33.4%
19,Cc1cc(C(=O)NOCCO)c(Nc2ccc(I)cc2F)n(C)c1=O,87.7%
20,C=CC(=O)Nc1cccc(Nc2nc(NC3CCC(N(C)C)CC3)nc3c2ncn3C(C)C)c1 (stereo not given),15.3%

row,Compound,"parasite growth remaining, % of DMSO control (lower = more inhibition)"
1,Nc1nc(N)c2nc(-c3cccc(O)c3)c(-c3cccc(O)c3)nc2n1,10.5%
2,CC[C@H]1OC(=O)[C@H](C)[C@@H](O[C@H]2C[C@@](C)(OC)[C@@H](O)[C@H](C)O2)[C@H](C)[C@@H](O[C@@H]2O[C@@H](C)C[C@H](N(C)C)[C@@H]2O)[C@](C)(O)C[C@@H](C)C(=O)[C@H](C)[C@@H](O)[C@]1(C)O,75%
3,Cc1cncc2cccc(S(=O)(=O)N3CCCN(C(=O)CN)C[C@@H]3C)c12,89.9%
4,CCc1ccc(C(=O)Nc2cc(CN3CCN(C)CC3)cc(C(F)(F)F)c2)cc1C#Cc1cnc2ccnn2c1,6.73%
5,CC(C)c1cnn2c(NCc3ccccc3)cc(NCCCCCCN)nc12,12.1%
6,OCc1ccccc1O[C@@H]1O[C@H](CO)[C@H](O)[C@H](O)[C@H]1O,96.7%
7,Cn1cc(-c2cnn3c(N)c(Br)c([C@H]4CCCNC4)nc23)cn1,10.3%
8,CC1(C)O[C@@H]2C[C@H]3[C@@H]4CCC5=CC(=O)C=C[C@]5(C)[C@@H]4[C@@H](O)C[C@]3(C)[C@]2(C(=O)CO)O1,49.3%
9,O=S(=O)(O)CCSSCCS(=O)(=O)O,89%
10,"Cc1c2oc3c(C)ccc(C(=O)NC4C(=O)NC(C(C)C)C(=O)N5CCCC5C(=O)N(C)CC(=O)N(C)C(C(C)C)C(=O)OC4C)c3nc-2c(C(=O)NC2C(=O)NC(C(C)C)C(=O)N3CCCC3C(=O)N(C)CC(=O)N(C)C(C(C)C)C(=O)OC2C)c(N)c1=O (stereo not given) (I: TVP[Sar][NMeV] / II: TVP[Sar][NMeV]; ester I:1-I:C, II:1-II:C; linker I:N-II:N via Actinocin(9to1); configuration not given here)",3.9%
11,C#C[C@]1(O)CC[C@@H]2[C@@H]3CCC4=CC(=O)CC[C@@H]4[C@H]3CC[C@@]21CC,79.2%
12,COC(=O)C=CC(=O)OC,97.5%
13,O=C(O)C[C@H](O)C[C@H](O)C=Cc1c(C2CC2)nc2ccccc2c1-c1ccc(F)cc1,92.7%
14,CON=C(C(=O)N[C@@H]1C(=O)N2C(C(=O)O)=C(CSC(=O)c3ccco3)CS[C@H]12)c1csc(N)n1,101%
15,CN[C@H]1[C@@H](O)[C@@H]2O[C@@H]3O[C@H](C)CC(=O)[C@]3(O)O[C@@H]2[C@@H](NC)[C@H]1O,85.6%
16,CC(C=CC1=C(C)CCCC1(C)C)=CC=CC(C)=CC(=O)Nc1ccc(O)cc1,6.69% [at 57.5 µM]
17,NC(=O)c1ncn([C@@H]2O[C@H](CO)[C@@H](O)[C@@H]2O)c1N,91.5%
18,CCOC(=O)N1CCN([N+]([O-])=NOc2ccc([N+](=O)[O-])cc2C#N)CC1,23.5%
19,O=C1NC(O)CCN1[C@@H]1O[C@H](CO)[C@H](O)[C@H]1O (stereo not given in full),97.8%
20,c1ccc(CNc2nc(NCc3ccccc3)c3ccccc3n2)cc1,7.99%
